This note sets out measurements from PMC4552634, “A New Set of Chemical Starting Points with Plasmodium falciparum Transmission-Blocking Potential for Antimalarial Drug Discovery” (PLoS ONE, 2015).

Out of some 13,000 compounds screened, about 3,200 (25%) showed an effect of 50% or more. The list shows a part of the results.

For the assay, the system named is P. falciparum stage V gametocytes. Further details: BacTiter-Glo ATP luminescence viability of purified stage V gametocytes in 384-well plates, per cent inhibition versus DMSO. To be noted: 48 h, 5 µM; inhibitor.
In general, % Inhibition refers to the change of the read-out against control, counted positive when it falls. As to `COc1cc(NCCCNC(=O)c2cc3c(Cl)cc(Cl)cc3[nH]2)nc2ccccc12` [TCMDC-140360], the “% Inhibition” value was 30.45%. The figure for `COc1cc(F)c2ncc(Cl)c(CCN3CCC(NCc4ccc5c(c4)NC(=O)CO5)CC3)c2c1` [TCMDC-135623] is 24.82%; for `CC(Cc1ccc(C(=O)OC(c2ccccc2)c2ccccc2)cc1)NCC(O)c1ccccc1` (stereo not drawn) [TCMDC-131546] it is 37.45%; for `O=C(NCc1ccccc1)OC1CNCCC1c1ccc(C(O)Cc2ccccc2)cc1` (stereo not drawn) [TCMDC-141020] it is 26.78%. As for `O=C(NCc1ccc(F)cc1)Nc1ccc(-c2ccc(-c3nc4ccccc4[nH]3)cc2)cc1` [TCMDC-133299], the “% Inhibition” value was -2.169%. Next, `CCCCCOc1ccc(NC2=CC(=O)C(=O)c3ccccc32)cc1` [TCMDC-125724]: -1.294%; `FC(F)(F)c1ccc(-c2cncc(-c3ccc(C(F)(F)F)cc3)n2)cc1` [TCMDC-138711]: -27.18%; `CS(=O)(=O)Nc1ccc2[nH]cc(C3CCN(CC4CCN(C(=O)/C=C/c5ccc(Cl)c(Cl)c5)CC4)CC3)c2c1` [TCMDC-139813]: 20.88%. The figure for `CNC(=O)c1cnc(Nc2ccc(OCC(O)CN(C)C)cc2)nc1Nc1cccc(OC(C)C)c1` (stereo not drawn) [TCMDC-141389] is 97.53%; for `CCOc1cc(C(=O)NC2CCN(Cc3ccccc3)C2)ccc1-c1nc2ccc(Cl)cc2[nH]1` (stereo not drawn) [TCMDC-140911] it is -5.376%; for `O=c1cc(NCc2ccccc2NCc2ccc(Cl)c(Cl)c2)[nH]c2ccccc12` [TCMDC-139499] it is -0.9265%. The figure for `Cc1cccc2nc(-c3ccc(-c4cccc(CNCc5cccc(N)c5)c4)s3)[nH]c12.O=C(O)C(F)(F)F` [TCMDC-132936] is -17.71%. In the case of `CCCCCN1CCC(NS(=O)(=O)c2cccc(C(=O)Nc3cccc(C(F)(F)F)c3)c2)C1` (stereo not drawn) [TCMDC-132488], the “% Inhibition” value was -38%.

As for `O=C(Nc1ccc(-c2ccccc2)cc1)Nc1cccc(Cn2ncc(N3CCCNCC3)c(Cl)c2=O)c1` [TCMDC-141923], the “% Inhibition” value is listed as 12.88%.

Turning to `O=C(NCCc1ccc(Cl)c(Cl)c1)c1ccc(CNC(=O)c2ccc(O)c(-c3ccc(Cl)c(Cl)c3)c2)cc1` [TCMDC-140872], the “% Inhibition” value was 8.428%. The figure for `O=C(O)C(F)(F)F.c1cc(CNCCc2ccncc2)cc(-c2ccc(-c3nc4ccccc4[nH]3)s2)c1` [TCMDC-132842] is -14.4%; for `CC(C)c1ccc(NC(=O)c2ccc(C(=O)NCC3CCN(CC4CCCCC4)CC3)cc2)cc1` [TCMDC-136753] it is 4%; for `C(=N\Nc1nccc2sc(-c3ccccc3)cc12)/c1cccnc1` [TCMDC-135190] it is -94.18%.

`Cc1nnsc1C(=O)Nc1cccc(-c2ccc(-c3nc4ccccc4[nH]3)cc2)c1` [TCMDC-137083]: the “% Inhibition” value turned out to be 11.59%. Next, `COc1cncc(/C=C/c2cncc(C(=O)NCCc3ccc(Cl)cc3Cl)c2)c1` [TCMDC-134508]: -1.142%. Turning to `CCN1CCC(NCc2ccc(-c3ccc(Cl)s3)cc2)CC1` [TCMDC-141263], the “% Inhibition” value is reported as 93.74%. Next, `CCNc1cc(C(=O)N[C@@H](Cc2ccccc2)[C@H](O)CNC(CC)c2cccc(Cl)c2)cc(N2CCCC2=O)c1` (stereo partly drawn) [TCMDC-135264]: 64.68%; `Cn1ccnc1S(=O)(=O)CCNCc1ccc(-c2ccc3ncnc(Nc4ccc(OCc5cccc(F)c5)c(Cl)c4)c3c2)o1` [TCMDC-138564]: 21.76%; `Clc1cccc(Cl)c1CCNCC1CCN(CC2CCCCC2)CC1` [TCMDC-141346]: -12.07%. Next, `Cn1cnc(CCNC(=O)c2ccc(-c3cccc(-c4nc5cc(F)ccc5[nH]4)c3)cc2)c1` [TCMDC-132497]: -1.156%; `CSc1ccc(CN2CCC(NC(=O)c3ccc(-c4ccc(N(C)C)cc4)s3)CC2)cc1` [TCMDC-134342]: -80.35%; `O=C(Nc1cccc(-c2cccc(F)c2)c1)C1CCN(Cc2ccc(O)cc2)CC1` [TCMDC-124688]: 48.55%. Next, `CN1CCC(NCc2cccc(-c3ccc(S(=O)(=O)NCCN4CCCC4)s3)c2)CC1` [TCMDC-132218]: 98.17%. As to `O=C(O)C(F)(F)F.c1cc(-c2ccc(CNC3CCOCC3)cc2)cc(-c2nc3ccccc3[nH]2)c1` [TCMDC-132572], the “% Inhibition” value was 48.89%.

Consider `Cc1occc1C(=O)Nc1nc(-c2ccccn2)nc2ccsc12` [TCMDC-135244], for which the “% Inhibition” value came out at 130.5%. Next, `COc1ccc(CCNCCCCCNCCCc2ccc(Cl)cc2)cc1OC` [TCMDC-131278]: 107.5%. For `COc1ccc2ncc(F)c(CCN3CCC(NCc4cc5c(cn4)OCCS5)CC3)c2c1` [TCMDC-134569], the “% Inhibition” value was found to be 54.76%. The figure for `N#Cc1ccc(C(=O)Nc2cccc(-c3ccc(CN4CCCC4)cc3)c2)cc1` [TCMDC-132639] is 23.71%; for `O=C(/C=C/c1ccccc1Cl)Nc1ccc(Br)c(OCCN2CCN(CCN3CCCC3)CC2)c1` [TCMDC-140961] it is 38.25%; for `C=CC[C@H](C[C@H](O)[C@H](Cc1ccccc1)NC(=O)c1ccc(-c2cccnn2)cc1)C(=O)NC1CCCCC1` [TCMDC-141421] it is -14.32%. On to `COc1ccc(NC(=O)[C@H](Cc2ccccc2)Nc2cc(C)nc(NCCc3ccccc3)n2)cc1` [TCMDC-134774], for which the “% Inhibition” value is given as 119.9%.

For `CCOc1cccc(C(=O)Nc2nonc2-c2ccc(OC)c(OC)c2)c1` [TCMDC-125179], the “% Inhibition” value is given as 47.83%. Take `CC(C)CNC(=O)c1ccnc(-c2ccc(CNC3Cc4ccccc4C3)cc2)c1` [TCMDC-134254]: the “% Inhibition” value was 4.563%. The figure for `CCOc1ccc(-c2nonc2NC(=O)c2ccc(F)cc2)cc1OCC` [TCMDC-125209] is 63.55%.

Turning to `Cc1c(-c2ccc3c(c2)C(NCCCN2CCCCC2)CC3)cnc(N)c1C` (stereo not drawn) [TCMDC-138320], the “% Inhibition” value came out at 53.54%.

With `Cc1ccc2c(=O)n(C)c(=O)n(C)c2n1` [TCMDC-123937], the “% Inhibition” value is given as 60.67%. Take `Cc1csc(-c2ccc3[nH]cc(C4=CCN(C)CC4)c3c2)n1` [TCMDC-132040]: the “% Inhibition” value is -6.013%.
